This is a sample that favours compounds with a hit; in the whole collection about 19% have one here.
KB-V1 cytotox – qHTS assay for MDR1-selective chemotherapeutics: Primary screen using the drug-selected MDR subline cells KB-V1 | KB-V1 MDR cells viability, CellTiter-Glo, 72 h | 400,000 tested, 3.4% active | Potency, µM (highest dose often 46.1 µM), hits mostly cytotoxic | AID 1347076, 2019; note: nearly all actives have a fitted effect of over 60% in size
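KB-V1 MDR subline cells in DMEM (phenol-red free, 10% FBS) exposed to compounds in qHTS concentration series for 72 h at 37 degrees C. Viability read by CellTiter-Glo luminescence; concentration-effect curves fitted after normalization and correction.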
HT1080 IDH1KD tx – qHTS for induction of synthetic lethality in tumor cells producing 2HG: qHTS for the HT-1080-IDH1KD cell line. HT-1080 IDH1 knockdown viability, ATP luminescence, 48 h. Potency, µM (series often up to 46.1 µM), inactives show at the highest dose activity, negative = toxicity, usual class: cytotoxic. 360,000 tested, 2% active;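 note: 0% = DMSO wells and -100% = cell-free medium wells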
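Knockdown cells (IDH1KD HT-1080) received compounds 2 h after plating at 750 cells/well and were kept 48 h at 37 °C in 5% FBS RPMI. A CellTiter-Glo luminescence read gave % activity for curve fitting.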
KB-3-1 cytotox – qHTS assay for MDR1-selective chemotherapeutics: Primary screen using the parental adenocarcinoma cell KB-3-1. KB-3-1 viability, CellTiter-Glo ATP luminescence, 72 h. Potency, µM (doses to about 46.1 µM), hits mostly cytotoxic. 400,000 tested, 1.4% active; note: nearly all actives have a fitted effect of over 60% in size
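Here the drug-naive KB-3-1 line serves as comparator for MDR sub-line selectivity; cells received compound titrations, 72 h at 37 °C, then CellTiter-Glo readout.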
HT1080-NT tox – qHTS for induction of synthetic lethality in tumor cells producing 2HG: qHTS for the HT-1080-NT fibrosarcoma cell line; HT-1080-NT fibrosarcoma viability, CellTiter-Glo ATP luminescence, 48 h; Potency, µM (doses to about 46.1 µM), for inactives: at the top dose activity, negative = less viability, most hits filed as cytotoxic; 360,000 tested, 1.6% active; AID 686970, 2013;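 note: NT is the 2HG producing partner of a matched IDH1 knockdown line; 0% = DMSO-treated cells and -100% = media-only wells without cells; nearly all actives have a fitted effect of over 55% in size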
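Viability of the 2HG-overproducing fibrosarcoma line after 48 hours of compound exposure at 37 degrees C was determined by luminescence with CellTiter-Glo, and concentration-effect curves were then fitted and categorized.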
TDP1 cell noCPT – qHTS for Inhibitors of human tyrosyl-DNA phosphodiesterase 1 (TDP1): qHTS in cells in absence of CPT. DT40 Tdp1-/- hTDP1 cells, no CPT, ATP luminescence, 48 h. Potency, µM (series often up to 46.2 µM), for the others: top-dose activity change, negative = growth inhibition, most hits filed as inhibitors. 420,000 tested, 15% active; note: nearly all actives have a fitted effect of over 55% in size
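Growth kinetics read by CellTiter-Glo luminescence after ≥48 hr at 37 °C. Cells: DT40 Tdp1-/- stably carrying human TDP1, 400 per well, compound exposure in the absence of CPT (DMSO vehicle).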
TDP1 cell CPT – qHTS for Inhibitors of human tyrosyl-DNA phosphodiesterase 1 (TDP1): qHTS in cells in presence of CPT; Potency, µM (highest dose often 46.2 µM), for inactives: top-dose activity change, negative = growth inhibition, most hits filed as inhibitors; chicken DT40 Tdp1-/-;hTDP1 cells + 20 nM CPT, ATP luminescence, 48 h; 420,000 tested, 12% active; AID 686979, 2013; note: nearly all actives have a fitted effect of over 55% in size
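Chicken DT40 Tdp1-/- cells stably complemented with human TDP1 were seeded at 400 cells/well in medium containing 20 nM camptothecin, exposed to pin-transferred compounds, and grown at 37 °C for at least 48 hr. Viability was read as ATP luminescence.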
Numbers without * were called inactive; i = inactive; ? = inconclusive; nt = not tested or not shown; ! = a repeat was not active. Calls come from the whole dose curve; as a rule, active = well fitted curve in the direction sought with a large enough effect; inconclusive = small, poorly fitted or top-dose-only effect, or another doubt; inactive = no such curve, though single readings can be large; an effect the other way counts as inactive or inconclusive. Unless noted, % is set by controls: 0 for no effect and ±100 for the full control effect; potency is the fitted concentration of half-maximal effect.

SMILES | KB-V1 cytotox | HT1080 IDH1KD tx | KB-3-1 cytotox | HT1080-NT tox | TDP1 cell noCPT | TDP1 cell CPT
CC(C)(C)NC(=S)/N=C(\N)N[N+](=O)[O-] | ? | 4% | i | 13% | 19% | -7%
CC12CCC(=O)C=C1C=CC1C2CCC2(C)C(O)CCC12 (stereo unspecified) | 2.1µM* | -20% | 8.2µM* | -4% | -27% | 6%
O=c1[nH]c(=O)n(C2CCCCCC2)c(O)c1C=NC1CCN(Cc2ccccc2)CC1 | i | 0% | i | 1% | ? | -29%
CCc1nn(CC(=O)N2CCN(Cc3ccc4c(c3)OCO4)CC2)c(=O)c2cc3occc3n12 | 18µM* | -20% | i | -2% | ? | ?
Cc1cccc(N2C(=O)/C(=C/N3CCN(C(=O)c4ccco4)CC3)C(=O)NC2=S)c1 | i | 15% | i | 11% | 7% | 3%
CCC(=NCCc1c[nH]c2ccccc12)c1c(O)n(C)c(=O)n(C)c1=O | ? | ? | ? | ? | 6.3µM* | 4µM*
O=C(CCCc1ccccc1)NCCc1cnc[nH]1 | i | 2% | i | -1% | 13% | 0%
CCOC(=O)c1ccc(N2C(=O)c3n[nH]c(-c4cccs4)c3C2c2ccc(C(C)(C)C)cc2)cc1 (stereo unspecified) | ? | nt | ? | nt | 6.5µM* | 16µM*
O=c1[nH]c2ccccc2n1CCCN1CCC(n2c(=O)[nH]c3cc(Cl)ccc32)CC1 | i | -27% | i | -1% | 24µM*! | ?
C[C@@H](N)Cn1ccc2cc(F)c(Cl)cc21 | nt | nt | nt | nt | ? | -23%
Nc1ncnc2c1ncn2[C@@H]1O[C@H](COP(=O)(O)OP(=O)(O)OP(=O)(O)O)[C@@H](O)[C@H]1O | i | ? | i | ? | -1% | 0%
CCCCn1nnnc1C(CCc1ccccc1)N1CCC(n2c(=O)[nH]c3ccccc32)CC1 (stereo unspecified) | 4.1µM* | ? | ? | ? | 12µM* | 12µM*
O=c1c2ccccc2nc(/C=C/c2ccc(O)cc2)n1-c1ccc(O)cc1 | i | -7% | i | -10% | ? | ?
COC(=O)N1CCC2(CCCN(C)C2)CC1 | nt | nt | nt | nt | -20% | 27%
Cc1nc2ccc(Cl)cc2c(=O)n1-c1cccc(Cl)c1 | i | 0% | i | -1% | ? | ?
CCN(CC)c1ccc(N=Cc2c(O)n(-c3ccccc3)c(=O)[nH]c2=O)cc1 | ? | -4% | i | -3% | ? | ?
CCN(CC)c1ccc2c(cc1=O)[C@@H](NC)CCc1cc(OC)c(OC)c(OC)c1-2 | 6.5µM* | ? | 0.92µM* | 1.3µM* | 1.2µM* | 1.2µM*
OC(CN1CCC(c2c[nH]c3ccccc23)CC1)C(F)(F)F (stereo unspecified) | i | 10% | i | -4% | -29% | -13%
COC(=O)c1ccccc1C(=O)c1ccc(OCCN2CCCCC2)cc1 | nt | nt | nt | nt | -28% | ?
Cc1ccccc1CN1Cc2cnnn2-c2ccccc2C1C#N (stereo unspecified) | ? | 6.5µM* | ? | 8.2µM* | 2.1µM* | 2.6µM*
CCCCn1nnnc1C(CCSC)N1CCC(n2c(=O)[nH]c3ccccc32)CC1 (stereo unspecified) | ? | ? | i | -23% | 9.2µM* | 12µM*
Cc1c(C=O)c2ccccc2n1Cc1ccc([N+](=O)[O-])cc1 | 10µM* | -24% | i | -16% | -30% | ?
Cc1ccc(C(=O)Nc2nc3ccccc3n2CCN2CCCC2)cc1 | i | -5% | ? | ? | 13µM* | 15µM*
CCN1C[C@@]2(COC)C3[C@@H](OC)C4[C@@H]1[C@@]3(C1C[C@@]3(O)[C@H](OC(=O)c5ccccc5)C1[C@]4(OC(C)=O)[C@@H](O)[C@@H]3OC)[C@@H](OC)C[C@H]2O (stereo partly specified) | nt | nt | nt | nt | 16% | -4%
COc1ccc(N(CC(=O)Nc2cccc(SC)c2)S(C)(=O)=O)cc1Cl | i | -27% | i | -5% | ? | -23%
SMILES | KB-V1 cytotox | HT1080 IDH1KD tx | KB-3-1 cytotox | HT1080-NT tox | TDP1 cell noCPT | TDP1 cell CPT
COC(=O)[C@]12CCC(C)(C)C[C@H]1[C@H]1C(=O)C=C3[C@@]4(C)C=C(C#N)C(=O)C(C)(C)[C@@H]4CC[C@@]3(C)[C@]1(C)CC2 | nt | nt | nt | nt | 1.1µM* | 1.2µM*
O=C(CCC(=O)N1CC2C[C@@H](C1)Cn1c2cccc1=O)NCCc1ccccc1F | ? | 5% | i | 13% | -4% | 5%
CCCCCCOc1ccc(CN2CCN(CC)CC2)cc1 | ? | ? | i | ? | 23µM* | ?
C[C@H](NC(=O)CCC(=O)N1C[C@H]2C[C@H](C1)c1cccc(=O)n1C2)c1ccccc1 | ? | 9% | i | 8% | 5% | 10%
Cc1cnc(SCc2ccccn2)nc1C1CCCN(C(=O)c2scc3c2CCCC3)C1 (stereo unspecified) | nt | nt | nt | nt | 10µM* | 12µM*
CC[C@@H]([C@H](C)O)n1ncn(-c2ccc(N3CCN(c4ccc(OC[C@@H]5CO[C@@](Cn6cncn6)(c6ccc(F)cc6F)C5)cc4)CC3)cc2)c1=O | nt | nt | nt | nt | ? | -7%
Cc1cccc(-n2nc(C)c(C(=O)N3CCN(c4ccccc4)CC3)c2-n2cccc2)c1 | i | nt | i | nt | 21µM* | 16µM*
C=C1[C@@H](C)[C@H]2[C@H](Cc3ccccc3)NC(=O)[C@]23[C@H](OC(C)=O)/C=C/[C@](C)(O)C(=O)[C@@H](C)C/C=C/[C@H]3[C@@H]1O | nt | nt | nt | nt | 0.14µM* | 0.18µM*
Cc1ccc2nc(N)[nH]c(=O)c2c1Sc1ccncc1 | nt | nt | nt | nt | 0.38µM* | ?
CCN(CC)c1ccc(N=Cc2c(O)n(Cc3ccccc3)c(=O)[nH]c2=O)cc1 | ? | -15% | i | -2% | 9.2µM* | 16µM*
CCC(=O)c1ccc(OC)c(OC)c1 | i | -4% | ? | -7% | 28% | 0%

Screens from PubChem BioAssay.
